From PubChem BioAssay (NCATS)
Records with an inconclusive call do not appear. The source made the active and inactive calls. Unless noted, calls follow the shape of the dose curve; as a rule, active = well fitted curve in the direction sought with a large enough effect; inconclusive = small, poorly fitted or top-dose-only effect, or another doubt; inactive = no such curve, though single readings can be large; an effect the other way counts as inactive or inconclusive.

Columns and labels:
[1] = HPAF-II 24hr Apoptosis Induction qHTS against the NCATS CANVASS Library (AID 1347356); conditions: HPAF-II caspase-3/7 Caspase-Glo luminescence; series mostly up to 46.1 µM; also: 0% is about no effect
Procedure, shortened: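 Using an 11-point qHTS format, HPAF-II cells in DMEM/10% FBS received compounds for 24 h; doxorubicin titration as control. Caspase-3/7 activity quantified by DEVD-luciferase luminescence.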

[2] = HEK293 18hr Apoptosis Induction qHTS against the NCATS CANVASS Library (AID 1347357); conditions: HEK293 caspase-3/7 Caspase-Glo luminescence; series mostly up to 46.1 µM; also: 0% is about no effect
Procedure, shortened: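 Cells seeded at 500/well in DMEM + 10% FBS. Compounds pinned, 11 concentrations. 18 h, 37 degrees C/5% CO2. Caspase-Glo 3/7 added, 15 min RT dark, luminescence read.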

[3] = HPAF-II 12hr Apoptosis Induction qHTS against the NCATS CANVASS Library (AID 1347358); conditions: HPAF-II caspase-3/7 Caspase-Glo luminescence; series mostly up to 46.1 µM; also: 0% is about no effect
Procedure, shortened: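 Twelve-hour compound exposure of HPAF-II cells in DMEM with 10% FBS, then luminescent Caspase-Glo 3/7 detection after 15 min at room temperature; doxorubicin control.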

[4] = HPAF-II 18hr Apoptosis Induction qHTS against the NCATS CANVASS Library (AID 1347360); conditions: HPAF-II caspase-3/7 luminescence; series mostly up to 46.1 µM; also: 0% is about no effect
Procedure, shortened: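 Seed HPAF-II cells at 500/well in DMEM + 10% FBS, pin-transfer compounds, incubate 18 hours at 37 degrees C/5% CO2, add Caspase-Glo 3/7 reagent, wait 15 min, read luminescence.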

[5] = target: Luciferin 4-monooxygenase (Photinus pyralis) (UniProt P08659); assay: Firefly luciferase counterscreen qHTS: Assay Interference Panel against the NCATS CANVASS Library (AID 1347363); conditions: purified firefly luciferase, luminescence inhibition, 5 min; series mostly up to 57.5 µM; also: 0% is about no effect
Procedure, shortened: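 Purified P. pyralis luciferase was added to compounds (11-point series) preincubated 15 min at room temperature with substrate containing 0.013 mM D-luciferin and 0.013 mM ATP; luminescence was read after 5 min.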

[6] = qHTS for ATAD5 Agonist screened against the NCATS CANVASS Library (AID 1347367); conditions: HEK293T ATAD5-luciferase reporter, luminescence, 16 h; series mostly up to 46.1 µM;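 also: luciferase reporter driven by ATAD5 which rises upon DNA damage; 0% is about no effect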
Procedure, shortened: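 HEK293T-ATAD5 luc reporter; 2000 cells/well; 5hr settle; cpd 11-pt qHTS; 16hr 37C 5% CO2 dark; viability by CellTiter-Fluor (AFC fluorescence); then luciferase luminescence, 30min RT.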

[7] = target: Nuclear receptor subfamily 1 group I member 3 (Homo sapiens) (UniProt Q14994); assay: qHTS for Constitutive Androstane Receptor (CAR) Agonist screened against the NCATS CANVASS Library (AID 1347373); conditions: HepG2-hCAR-CYP2B6 luciferase reporter, ONE-Glo luminescence; series mostly up to 46.1 µM;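 also: every well also contained 1.5 µM PK11195 alongside the test compound; 0% is about no effect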
Procedure, shortened: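 In an 11-point concentration series, compounds were incubated 24hr with HepG2 cells carrying hCAR and a CYP2B6-2.2kb reporter, with PK11195 at 1.5uM final. A CellTiter-Fluor viability read preceded the ONE-Glo luminescence read.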

[8] = 10-beta competent E. coli microbial cell viability qHTS against the NCATS CANVASS Library (AID 1347376); also: 0% is about no effect; conditions: E. coli 10-beta viability, BacTiter-Glo ATP luminescence, overnight; series mostly up to 46.1 µM
Procedure, shortened: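 Overnight 37C exposure of 10-beta E. coli (0.2 OD) to an 11-point concentration series; ATP-based luminescence after 20 min room-temperature reagent incubation; daunomycin as control.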

[9] = Inflammasome Signaling qHTS Counterscreen: IL-1-beta AlphaLISA counterscreen against the NCATS CANVASS Library (AID 1347381); conditions: Purified IL-1beta AlphaLISA signal interference counterscreen; series mostly up to 57.5 µM;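 also: cell-free check with purified IL-1β in medium and no THP-1 cells; 0% is about no effect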
Procedure, shortened: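 Here, no cellular stimulation occurs; compounds in an 11-point series meet 4 pg purified IL-1-beta directly. Bead-based AlphaLISA detection follows (1 h acceptor/antibody, then 30 min donor, dark, room temperature), with excitation at 680 nm.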

[10] = Cytotoxicity qHTS for assessment of Hepg2 cells membrane integrity screened against the NCATS CANVASS Library (AID 1347387); conditions: HepG2 LDH release (CytoTox-ONE) fluorescence, 5 h; series mostly up to 46.1 µM
Procedure, shortened: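 Membrane damage in HepG2 monolayers was estimated from released LDH, measured with CytoTox-ONE (ex 560/em 590 nm), after 5 hr treatment across 0.59 nM - 46 uM final.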

[11] = qHTS for activators of dead-cell proteases activity screened against the NCATS CANVASS Library (AID 1347392); conditions: HepG2 cytotoxicity, dead-cell protease luminescence, 5 h; series mostly up to 46.1 µM;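 also: luminescence from protease leaking out of membrane-damaged cells cleaving impermeant substrate; 0% is about no effect; rising signal means more cytotoxicity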
Procedure, shortened: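 Cytotoxicity in HepG2 cells was assessed by released protease cleaving AAF-aminoluciferin, with luminescence as signal. Exposure lasted 5 h at 37C across an 11-point series.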

[12] = Redox Reaction Profiling qHTS: Assay Interference Panel against the NCATS CANVASS Library (AID 1347401); conditions: resazurin-DTT redox cycling, fluorescence, 15 min; series mostly up to 57.1 µM; also: potency is read from the fitted curve at half-maximal effect
Procedure, shortened: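 Quantitative HTS over an 11-point series was run in HEPES pH 7.3 with 50 mM NaCl, 200 uM DTT and 5 uM resazurin. Initial and 15-min resorufin fluorescence readings were taken.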

[13] = Cytotoxicity counterscreen for inhibitors of SARS-CoV-2 cell entry (AID 1645845; calls by dose curve; also: nearly all actives have a fitted effect of over 50% in size; also: potency is read from the fitted curve at half-maximal effect); conditions: cell viability (SARS-CoV-2 entry assay cells); series mostly up to 57.1 µM
Procedure, shortened: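 After a 15 min room-temperature ATPLite 1step step, luminescence reflected ATP remaining in HEK293-ACE2 cells exposed to compound for 1 h plus 48 h at 37 C, with percent activity set by cell and no-cell controls.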

[14] = target: Glutathione peroxidase 1 (Homo sapiens) (UniProt P07203); assay: Primary qHTS Assay for Inhibitors of Recombinant Selenoprotein Glutathione Peroxidase 1 (GPX1) (AID 1845191); conditions: recombinant GPX1, GR-coupled NADPH fluorescence, 15 min; series mostly up to 48.8 µM; also: nearly all actives have a fitted effect of over 65% in size
Procedure, shortened: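 GPX1 10 nM, GR 100 nM, GSH 1 mM, NADPH 0.5 mM, CHP 0.5 mM (final). 30-min cpd preincubation, RT. Ex340/Em450 read t=0, t=15 min.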

[15] = target: Phospholipid hydroperoxide glutathione peroxidase GPX4 (Homo sapiens) (UniProt P36969); assay: Primary qHTS Assay for Inhibitors of Recombinant Selenoprotein Glutathione Peroxidase 4 (GPX4) (AID 1845192); conditions: recombinant GPX4, GR-coupled NADPH fluorescence, 15 min; series mostly up to 50 µM; also: nearly all actives have a fitted effect of over 65% in size
Procedure, shortened: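 qHTS, GR-coupled: GPX4 200 nM + cpd 30 min RT → GSH 1 mM, NADPH 0.5 mM, GR 100 nM → CHP 0.5 mM start; fluor 340/450 at t0 and t15 min; no-enzyme wells as control.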

[16] = qHTS drug screen for cell cycle checkpoint inhibitors in PARPi-resistant BRCA-mutant ovarian cancer cell lines. (AID 1963452; calls by dose curve); conditions: PEO1/OlaR viability, CellTiter-Glo luminescence, 96 h, stronger effect = lower value
Procedure, shortened: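 PEO1, PEO4 and PEO1/OlaR ovarian cancer cells, 600 per well, exposed 96 h at 37C to a dilution series. Viability read by CellTiter-Glo luminescence, normalized to DMSO and empty wells; activity summarized as Z-AUC.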

[17] = measured here: PEO1 parental Z-AUC

Chain of Luciferin 4-monooxygenase (Photinus pyralis) (P08659 whole entry, looked up): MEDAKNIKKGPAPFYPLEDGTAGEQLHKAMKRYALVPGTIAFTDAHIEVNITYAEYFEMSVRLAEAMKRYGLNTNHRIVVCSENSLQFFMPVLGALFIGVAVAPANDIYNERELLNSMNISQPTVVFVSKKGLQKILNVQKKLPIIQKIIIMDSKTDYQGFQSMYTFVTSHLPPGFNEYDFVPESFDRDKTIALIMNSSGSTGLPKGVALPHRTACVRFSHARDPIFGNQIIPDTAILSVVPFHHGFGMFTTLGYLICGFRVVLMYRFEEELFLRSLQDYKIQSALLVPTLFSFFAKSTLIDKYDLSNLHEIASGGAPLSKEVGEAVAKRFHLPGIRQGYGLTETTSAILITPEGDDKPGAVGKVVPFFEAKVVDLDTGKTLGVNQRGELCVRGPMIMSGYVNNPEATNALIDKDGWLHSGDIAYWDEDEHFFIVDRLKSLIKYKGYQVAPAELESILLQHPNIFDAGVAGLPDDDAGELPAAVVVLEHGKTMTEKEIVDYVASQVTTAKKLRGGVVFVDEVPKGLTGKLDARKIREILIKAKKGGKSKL
Chain of Phospholipid hydroperoxide glutathione peroxidase GPX4 (Homo sapiens) (P36969 whole entry, looked up): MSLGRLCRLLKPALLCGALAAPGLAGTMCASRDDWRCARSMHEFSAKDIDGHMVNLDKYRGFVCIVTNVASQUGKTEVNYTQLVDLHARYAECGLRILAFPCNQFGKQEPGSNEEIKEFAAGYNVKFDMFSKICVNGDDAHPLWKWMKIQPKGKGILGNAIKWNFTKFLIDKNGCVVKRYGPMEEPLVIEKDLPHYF
Chain of Nuclear receptor subfamily 1 group I member 3 (Homo sapiens) (Q14994 whole entry, looked up): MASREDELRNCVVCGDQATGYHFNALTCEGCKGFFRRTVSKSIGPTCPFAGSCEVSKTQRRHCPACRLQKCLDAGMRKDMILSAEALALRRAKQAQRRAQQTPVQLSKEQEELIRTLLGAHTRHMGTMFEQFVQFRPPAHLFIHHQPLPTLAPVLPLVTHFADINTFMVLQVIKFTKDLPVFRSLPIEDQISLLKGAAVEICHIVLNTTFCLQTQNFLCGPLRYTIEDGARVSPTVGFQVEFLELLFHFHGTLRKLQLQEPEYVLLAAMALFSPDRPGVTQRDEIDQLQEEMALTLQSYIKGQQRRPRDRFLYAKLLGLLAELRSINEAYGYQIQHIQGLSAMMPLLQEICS
Chain of Glutathione peroxidase 1 (Homo sapiens) (P07203 whole entry, looked up): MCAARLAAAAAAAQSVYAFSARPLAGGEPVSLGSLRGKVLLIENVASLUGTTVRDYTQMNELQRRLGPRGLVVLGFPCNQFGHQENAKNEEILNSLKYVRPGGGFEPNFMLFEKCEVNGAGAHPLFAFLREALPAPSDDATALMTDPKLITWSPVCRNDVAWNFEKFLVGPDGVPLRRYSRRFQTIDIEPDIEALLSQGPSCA

C[N+](C)(C)CCc1c[nH]c2ccccc12
inactive: outcome [1] | outcome [2] | outcome [3] | outcome [4] | Potency [5] | Potency [6] | Potency [7] | outcome [8] | outcome [9] | outcome [10] | outcome [11] | Potency [12]

C/C=C1/CN2CC[C@@]34c5ccccc5N(C)[C@@H]3[C@@H]2C[C@@H]1[C@H]4C(=O)OC
inactive: outcome [1] | outcome [2] | outcome [3] | outcome [4] | Potency [5] | Potency [6] | Potency [7] | outcome [8] | outcome [9] | outcome [10] | outcome [11] | Potency [12]

COC1=C(C2=C(OC)C(=O)c3cc4c(c(O)c3C2=O)C(=O)O[C@H](C)C4)C(=O)c2c(cc3c(c2O)C(=O)O[C@H](C)C3)C1=O
active: Potency [12] 1.14 µM
inactive: outcome [1] | outcome [2] | outcome [3] | outcome [4] | Potency [6] | Potency [7] | outcome [8] | outcome [9] | outcome [10] | outcome [11]

CC[C@]12C=CCN3CC[C@]4(C(=C(C(=O)OC)C1)Nc1ccccc14)[C@@H]32
inactive: outcome [1] | outcome [2] | outcome [3] | outcome [4] | Potency [5] | Potency [6] | Potency [7] | outcome [8] | outcome [9] | outcome [10] | outcome [11] | Potency [12]

CCCC[C@@H]1CC[C@H]2CCCC(CCCO)N12 (stereo partly drawn)
inactive: outcome [1] | outcome [2] | outcome [3] | outcome [4] | Potency [5] | Potency [6] | Potency [7] | outcome [8] | outcome [9] | outcome [10] | outcome [11] | Potency [12]

CC[C@H]1CN2CCc3c([nH]c4cccc(OC)c34)[C@@H]2C[C@@H]1/C(=C\OC)C(=O)OC
inactive: outcome [1] | outcome [2] | outcome [3] | outcome [4] | Potency [5] | Potency [6] | Potency [7] | outcome [8] | outcome [9] | outcome [10] | outcome [11] | Potency [12]

C/C=C1/CN2C3CC1C1=CCC(=O)N4c5ccccc5[C@@]3(C[C@@H]2C2=C[C@H]3C5CC6N(CC[C@@]67c6ccccc6N(C2=O)[C@@H]37)C/C5=C/C)[C@H]14 (stereo partly drawn)
inactive: outcome [1] | outcome [3] | outcome [4] | Potency [5] | Potency [6] | Potency [7] | outcome [8] | outcome [9] | outcome [10] | outcome [11] | Potency [12]

CO[C@H]1[C@H](O[C@H]2CC[C@]3(C=O)[C@H]4CC[C@]5(C)[C@@H](C6=CC(=O)OC6)CC[C@]5(O)[C@@H]4CC[C@]3(O)C2)O[C@H](C)[C@H](O)[C@@H]1OC
inactive: outcome [1] | outcome [2] | outcome [3] | outcome [4] | Potency [5] | Potency [6] | Potency [7] | outcome [8] | outcome [9] | outcome [10] | outcome [11] | Potency [12]

C[C@]12CCC3[C@@H](CC[C@@H]4C[C@@H](O)CC[C@]34CO)[C@@]1(O)CC[C@@H]2C1=CC(=O)OC1 (stereo partly drawn)
inactive: outcome [1] | outcome [2] | outcome [3] | outcome [4] | Potency [5] | Potency [6] | Potency [7] | outcome [8] | outcome [9] | outcome [10] | outcome [11] | Potency [12]

CCCCC1CC[C@H]2CCCC(CCC)N12 (stereo partly drawn)
inactive: outcome [1] | outcome [2] | outcome [3] | outcome [4] | Potency [5] | Potency [6] | Potency [7] | outcome [8] | outcome [9] | outcome [10] | outcome [11] | Potency [12]

C/C=C(\C)C(=O)N[C@@H](c1ccccc1)[C@@H](O)C(=O)O[C@H]1C[C@@]2(O)[C@@H](OC(=O)c3ccccc3)[C@@H]3[C@]4(OC(C)=O)CO[C@@H]4C[C@H](O)[C@@]3(C)C(=O)[C@H](OC(C)=O)C(=C1C)C2(C)C
inactive: Potency [13] | Potency [14] | Potency [15] | Z-AUC [16] -2.81
-2.97: Z-AUC [16, 17]
-3.26: Z-AUC ([16]; measured here: PEO4 Z-AUC)

N#CC(O[C@@H]1O[C@H](CO[C@@H]2O[C@H](CO)[C@@H](O)[C@H](O)[C@H]2O)[C@@H](O)[C@H](O)[C@H]1O)c1ccccc1 (stereo partly drawn)
inactive: Potency [14] | Potency [15] | Z-AUC [16] 0.897
0.881: Z-AUC ([16]; measured here: PEO4 Z-AUC)
0.644: Z-AUC [16, 17]

COC(=O)[C@]12CCC(C)(C)C[C@H]1[C@H]1C(=O)C=C3[C@@]4(C)C=C(C#N)C(=O)C(C)(C)[C@@H]4CC[C@@]3(C)[C@]1(C)CC2
inactive: Potency [14] | Potency [15]
active: Potency [13] 2.82 µM

C[C@@H](C1CC[C@@]2(O)C3=CC(=O)[C@@H]4C[C@@H](O)[C@@H](O)C[C@]4(C)[C@H]3CC[C@]12C)[C@H](O)CCC(C)(C)O (stereo partly drawn)
inactive: Potency [13] | Potency [14] | Potency [15]

COC(=O)[C@@]12OC[C@]34[C@H]([C@@H](O)[C@@H]1O)[C@@]1(C)CC(=O)C(O)=C(C)[C@@H]1C[C@H]3OC(=O)[C@H](OC(=O)/C=C(\C)C(C)C)[C@@H]24
inactive: Potency [14] | Potency [15]

Cn1c(COP(=O)(NCCBr)NCCBr)cnc1[N+](=O)[O-]
0.833: Z-AUC [16, 17]
1.09: Z-AUC ([16]; measured here: PEO4 Z-AUC)
inactive: Potency [13] | Potency [14] | Potency [15] | Z-AUC [16] 0.865
